For 6 compounds, composite z-score and z-score results are on record in PubChem BioAssay.

The subject of test [1] is Plasmodium falciparum Sir2 (PF13_0152, Sir2A). Description: Plasmodium falciparum Sir2A binding compounds – biochemical, small-molecule microarray, 635 nm fluorescence, primary screen (AID 1098).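 Further: score merges spot fluorescence intensity with its signal-to-noise ratio.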 The conditions noted are these: fluorescence 635 nm, higher = more signal.
A short description of test [2]: probe aDKK1 binding to arrayed compounds – biochemical, biotinylated probe, 635/667 nm fluorescence, primary screen (AID 1099).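 Further: score merges 667nm spot fluorescence with signal to noise across triplicate slides.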 The conditions noted are these: small-molecule microarray, higher = more signal.
Test [3] is described as follows: probe aCHRDL2 binding to arrayed compounds – biochemical, biotinylated probe, 635/667 nm fluorescence, primary screen (AID 1100). The conditions noted are these: small-molecule microarray, higher = more signal.
Test [4] in a line: change in splice reporter luminescence, either direction, cell-based, HEK293, spliceosome inhibition project, primary screen (AID 1101).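 Further: HEK293 cells carrying a splicing-competent luciferase reporter gene; test concentration not given here.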 The conditions noted are these: HEK293 splicing luciferase reporter, 24 h, higher = more signal, called active from +8 up or from −8 down.
Test [5] addresses Fibroblast growth factor 10 (Homo sapiens) (UniProt O15520). Briefly: compounds binding fibroblast growth factor 10 – biochemical, small-molecule microarray, 635 nm fluorescence, primary screen (AID 1102). The conditions noted are these: FGF10 binding, fluorescence 635 nm, higher = more signal.
Test [6] concerns glycogen synthase kinase-3 (GSK3A per assay name; protocol says GSK3B). Description: compounds binding glycogen synthase kinase-3 – biochemical, small-molecule microarray, 635 nm fluorescence, GSK3A, primary screen (AID 1103). Further: the record names both GSK3A and GSK3B. The conditions noted are these: fluorescence 635 nm, higher = more signal.
Test [7] has as its target Epidermal growth factor receptor (Homo sapiens) (UniProt P00533). Briefly: compounds binding epidermal growth factor receptor – biochemical, small-molecule microarray, 635 nm fluorescence, primary screen (AID 1104).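 Further: score merges 667 nm emission intensity with spot signal to noise over triplicate slides.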 The conditions noted are these: EGFR binding, higher = more signal.
Test [8] concerns the target Follistatin-related protein 3 (Homo sapiens) (UniProt O95633). Briefly: compounds binding follistatin-related protein 3 – biochemical, small-molecule microarray, 635 nm fluorescence, primary screen (AID 1105).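 Further: score merges emission near 667 nm and signal to noise per printed spot across three slides.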 The conditions noted are these: FSTL3 binding, higher = more signal.
Test [9] has as its target Dickkopf-related protein 1 (Homo sapiens) (UniProt O94907). Description: small molecules binding DKK1 protein – biochemical, small-molecule microarray, 635 nm fluorescence scan, primary screen (AID 1106).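 Further: score merges emission near 667 nm with signal to noise over three replicate slides.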 The conditions noted are these: higher = more signal.
For test [10], the system named is Inhibin beta A chain (activin A). Description: small molecules binding activin A – biochemical, small-molecule microarray, 635 nm fluorescence scan, primary screen (AID 1107).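 Further: mouse activin A protein probed at 4.33 µg/mL on printed slides; score merges bound-protein fluorescence near 667 nm with spot signal-to-noise.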 The conditions noted are these: INHBA, higher = more signal.
Test [11] deals with Human papillomavirus type 1a protein E7 (residues 44-93). Briefly: small molecules binding HPV E7 44-93 – biochemical, small-molecule microarray, residues 44-93, 635 nm fluorescence, primary screen (AID 1108).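 Further: E7 fragment applied at 1 µg/mL in TBST for 1 h at 4 C; score combines spot fluorescence with its signal to noise ratio.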 The conditions noted are these: fluorescence 635 nm, higher = more signal.
Test [12] can be described thus: hepatitis C replication reporter changes, two-sided – Huh7 cells, luciferase reporter, HCV replication inhibitor project, primary screen (AID 1109).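 Further: huh7 hepatoma cells harbouring a luciferase neomycin HCV replicon reporter; luciferase luminescence as measure of HCV replicon replication; test concentration not given here.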 The conditions noted are these: Huh7 HCV replicon luciferase reporter, 48 h; higher = more signal.
For test [13], the target named is Left-right determination factor 2 (Homo sapiens) (UniProt O00292). Briefly: small molecules binding LEFTY2 protein – biochemical, small-molecule microarray, 635 nm fluorescence scan, primary screen (AID 1110). The conditions noted are these: higher = more signal.
Test [14] deals with Calmodulin-1 (Homo sapiens) (UniProt P0DP23). Briefly: small molecules binding calmodulin-1 with EGTA – biochemical, small-molecule microarray, Cy5-labelled CALM1, profiling panel (AID 1111).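 Further: labelled calmodulin applied in Tris saline Tween buffer holding calcium plus EGTA and DTT.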 The conditions noted are these: Cy5-CALM1 binding fluorescence, higher = more signal.
For test [15] the target is unchanged. Briefly: small molecules binding Ca-loaded calmodulin-1 – biochemical, small-molecule microarray, Cy5-labelled CALM1, plus calcium, artefact control for SMM control-protein annotation, profiling panel (AID 1112).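 Further: score merges spot fluorescence with signal to noise from triplicate slides.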 The conditions noted are these: Cy5-CALM1 binding fluorescence, higher = more signal.
Test [16] in a line: probe aWnt5a binding to arrayed compounds – biochemical, biotinylated probe, 635/667 nm fluorescence, primary screen (AID 1113).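 Further: score merges 667 nm fluorescence intensity with signal-to-noise per printed feature.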 The conditions noted are these: small-molecule microarray, higher = more signal.
A short description of test [17]: probe aShh binding to arrayed compounds – biochemical, biotinylated probe, 635/667 nm fluorescence, primary screen (AID 1114).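 Further: probe is biotin-labelled aShh protein from a stem cell growth factor screen; measures binding of labelled protein to compounds printed on the slide; score merges feature fluorescence at 667 nm with signal-to-noise.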 The conditions noted are these: small-molecule microarray, higher = more signal.
A short description of test [18]: probe aNog binding to arrayed compounds – biochemical, biotinylated probe, 635/667 nm fluorescence, primary screen (AID 1115).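 Further: probe is biotinylated aNog protein used at 0.15 µg/mL for 1 h at 4 C; z-score combines 667 nm fluorescence of each spot with its signal to noise.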 The conditions noted are these: small-molecule microarray, higher = more signal.
Test [19] has as its target Torsin-1A-interacting protein 1 (Homo sapiens) (UniProt Q5JTV8). Description: compound microarray binding of lysate hLAP1 – cell lysate, small-molecule microarray, COS7 lysate, 635/667 nm fluorescence, primary screen (AID 1116). The conditions noted are these: 635 nm fluorescence, higher = more signal.
Test [20] addresses Alpha-bungarotoxin (Bungarus multicinctus) (UniProt P60615). Briefly: compounds binding labelled alpha-BTX control protein – biochemical, small-molecule microarray, Alexa647 label, 635/667 nm fluorescence, artefact control for SMM control protein annotation, profiling panel (AID 1117). The conditions noted are these: alpha-BTX-A647 binding fluorescence, higher = more signal.

The structures appear in SMILES notation. Activity calls are given as the source filed them.

Sequence of Follistatin-related protein 3 (Homo sapiens) (O95633 whole entry, looked up): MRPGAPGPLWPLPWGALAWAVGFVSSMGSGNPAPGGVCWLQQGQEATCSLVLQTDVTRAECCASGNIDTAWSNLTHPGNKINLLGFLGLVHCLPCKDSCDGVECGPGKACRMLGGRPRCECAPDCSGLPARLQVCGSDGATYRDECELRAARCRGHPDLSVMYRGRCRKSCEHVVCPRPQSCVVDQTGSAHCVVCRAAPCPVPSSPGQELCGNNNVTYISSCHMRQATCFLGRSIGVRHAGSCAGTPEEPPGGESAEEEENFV
Sequence of Torsin-1A-interacting protein 1 (Homo sapiens) (Q5JTV8 whole entry, looked up): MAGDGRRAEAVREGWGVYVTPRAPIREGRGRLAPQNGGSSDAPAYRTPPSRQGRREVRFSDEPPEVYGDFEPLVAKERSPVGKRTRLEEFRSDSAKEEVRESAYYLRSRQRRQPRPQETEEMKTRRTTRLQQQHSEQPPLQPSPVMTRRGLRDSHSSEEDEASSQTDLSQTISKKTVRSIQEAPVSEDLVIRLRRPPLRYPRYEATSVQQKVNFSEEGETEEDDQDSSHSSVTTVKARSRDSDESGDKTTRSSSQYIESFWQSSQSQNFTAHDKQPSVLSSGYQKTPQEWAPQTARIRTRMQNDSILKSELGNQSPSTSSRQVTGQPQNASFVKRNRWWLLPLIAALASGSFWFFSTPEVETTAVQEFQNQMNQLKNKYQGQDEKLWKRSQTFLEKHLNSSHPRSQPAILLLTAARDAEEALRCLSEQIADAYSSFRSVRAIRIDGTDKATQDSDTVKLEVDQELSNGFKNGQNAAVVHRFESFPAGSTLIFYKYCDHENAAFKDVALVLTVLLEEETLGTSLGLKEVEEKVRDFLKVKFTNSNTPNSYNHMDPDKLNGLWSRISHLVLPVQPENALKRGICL
Sequence of Fibroblast growth factor 10 (Homo sapiens) (O15520 whole entry, looked up): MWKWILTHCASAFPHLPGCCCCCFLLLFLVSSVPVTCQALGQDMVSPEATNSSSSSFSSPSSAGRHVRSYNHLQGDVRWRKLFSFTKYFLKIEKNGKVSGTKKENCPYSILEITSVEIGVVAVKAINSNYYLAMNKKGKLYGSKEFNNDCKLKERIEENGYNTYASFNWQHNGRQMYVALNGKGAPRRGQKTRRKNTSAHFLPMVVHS
Sequence of Left-right determination factor 2 (Homo sapiens) (O00292 whole entry, looked up): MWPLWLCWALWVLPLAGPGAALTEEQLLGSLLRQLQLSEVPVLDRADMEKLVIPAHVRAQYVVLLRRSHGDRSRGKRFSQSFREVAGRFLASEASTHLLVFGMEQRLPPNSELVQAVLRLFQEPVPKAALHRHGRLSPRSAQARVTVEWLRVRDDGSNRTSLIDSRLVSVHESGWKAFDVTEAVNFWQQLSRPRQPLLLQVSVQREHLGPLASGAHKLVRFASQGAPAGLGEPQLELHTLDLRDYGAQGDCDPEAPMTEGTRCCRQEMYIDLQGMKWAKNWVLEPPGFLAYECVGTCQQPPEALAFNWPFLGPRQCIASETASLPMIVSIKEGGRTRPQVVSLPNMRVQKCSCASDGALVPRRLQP
Sequence of Epidermal growth factor receptor (Homo sapiens) (P00533 whole entry, looked up): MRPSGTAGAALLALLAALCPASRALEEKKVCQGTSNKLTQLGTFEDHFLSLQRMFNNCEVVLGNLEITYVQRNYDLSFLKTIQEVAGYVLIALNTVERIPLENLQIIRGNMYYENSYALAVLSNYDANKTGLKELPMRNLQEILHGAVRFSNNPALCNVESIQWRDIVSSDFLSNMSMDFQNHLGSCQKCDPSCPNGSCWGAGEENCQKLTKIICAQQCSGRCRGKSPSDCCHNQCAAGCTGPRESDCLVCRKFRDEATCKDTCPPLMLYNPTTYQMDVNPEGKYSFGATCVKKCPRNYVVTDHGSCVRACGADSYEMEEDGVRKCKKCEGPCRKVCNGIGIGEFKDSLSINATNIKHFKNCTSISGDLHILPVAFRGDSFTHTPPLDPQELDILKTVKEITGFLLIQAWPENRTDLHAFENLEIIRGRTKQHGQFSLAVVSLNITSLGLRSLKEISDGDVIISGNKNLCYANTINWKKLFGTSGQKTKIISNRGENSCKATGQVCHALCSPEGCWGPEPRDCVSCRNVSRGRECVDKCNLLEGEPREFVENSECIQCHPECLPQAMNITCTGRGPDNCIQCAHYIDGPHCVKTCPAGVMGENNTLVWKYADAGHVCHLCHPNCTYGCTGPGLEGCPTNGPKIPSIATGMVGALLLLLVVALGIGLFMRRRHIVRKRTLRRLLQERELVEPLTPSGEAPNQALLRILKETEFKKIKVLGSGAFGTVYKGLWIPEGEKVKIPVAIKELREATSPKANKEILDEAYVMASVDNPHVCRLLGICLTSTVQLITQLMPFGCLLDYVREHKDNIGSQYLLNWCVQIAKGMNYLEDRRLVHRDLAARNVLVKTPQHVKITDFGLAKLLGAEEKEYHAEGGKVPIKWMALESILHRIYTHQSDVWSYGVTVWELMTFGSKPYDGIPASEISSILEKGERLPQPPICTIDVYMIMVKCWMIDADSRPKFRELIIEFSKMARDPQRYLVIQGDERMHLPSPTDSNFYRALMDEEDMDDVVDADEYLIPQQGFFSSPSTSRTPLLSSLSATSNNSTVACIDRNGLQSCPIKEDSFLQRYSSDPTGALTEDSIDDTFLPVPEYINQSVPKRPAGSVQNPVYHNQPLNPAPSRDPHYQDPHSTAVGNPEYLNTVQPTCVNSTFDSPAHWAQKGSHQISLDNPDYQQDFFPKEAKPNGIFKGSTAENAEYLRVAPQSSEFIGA
Sequence of Dickkopf-related protein 1 (Homo sapiens) (O94907 whole entry, looked up): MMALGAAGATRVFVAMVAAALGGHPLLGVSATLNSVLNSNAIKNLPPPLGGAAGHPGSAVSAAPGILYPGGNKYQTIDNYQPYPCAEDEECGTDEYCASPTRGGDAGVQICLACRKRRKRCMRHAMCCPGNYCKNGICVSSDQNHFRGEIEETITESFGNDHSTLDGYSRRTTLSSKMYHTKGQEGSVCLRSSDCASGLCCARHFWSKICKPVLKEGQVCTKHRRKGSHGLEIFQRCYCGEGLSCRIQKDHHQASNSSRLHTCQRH
Sequence of Alpha-bungarotoxin (Bungarus multicinctus) (P60615 whole entry, looked up): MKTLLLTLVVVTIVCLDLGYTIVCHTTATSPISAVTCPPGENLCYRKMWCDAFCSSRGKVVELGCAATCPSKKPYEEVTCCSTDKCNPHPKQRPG

On to `C=CCN(C(=O)C1N(c2ccc(CCO)cc2)C(=O)C2C(C(=O)O)C3C=CC21O3)C(C)(C)C` (stereo not given), for which the composite z-score in [1] was 1.86; in test [2], -0.214; in [3], 1.24; in [5] it was -1.86; in [6], -0.723; in [7], -3.08. Besides, the composite z-score in test [8] is -2.73; in [9] it was -4.35; in test [10], -1.06; in [11], -0.266; in test [13], -2.38; in test [14], -0.428. For the same compound, the composite z-score in test [15] is 0.966; in [16] it was -0.287; in test [17] it was -0.27; in [18], -0.219; in test [19] it was 1.71; in test [20], -2.69. The z-score in test [4] is -1.32 (inactive); in [12], 0.333.
With `CO[C@@H]1COC(=O)CC=C[C@H](C)COC(=O)[C@H](Cc2ccccc2)NC(=O)CC=C[C@H]1C`, the composite z-score is 0.534 in test [1]; -1.19 in [2]; -1.74 in test [3]; 0.472 in test [5]; 0.622 in test [6]; 1.03 in [7]. For the same compound, the composite z-score in [8] was 1.25; in test [9], 2.22; in test [10], 1.36; in test [11], -0.416; in test [13], 1.31; in test [14], -1.59. Besides, the composite z-score in test [15] was -2.38; in test [16], -0.288; in test [17], 0.0048; in test [18], -0.547; in test [19], -0.0955; in [20], -1.36. Moreover, the results for the z-score in [4] and in test [12] were -0.912 (inactive) and 1.06, respectively.
As for `O=C(CS)NCCCCCCNC(=O)[C@@H]1C[C@@H]2C(=O)N[C@@H](Cc3ccccc3)C(=O)N2[C@@H]1c1ccc(O)cc1`, the composite z-score in test [1] was 1.6; in test [2], -0.0356; in [3], 0.307; in [5] it was 1.03; in [6], 1.32; in test [7] it was 0.411. The composite z-score in test [8] is 1.19; in test [9], 1.18; in test [10] it was 0.617; in [11] it was 1.45; in [13] it was 0.621; in test [14] it was 2.31. Besides, the composite z-score in test [15] was -0.23; in test [16], 0.0179; in test [17], -0.177; in test [18], -0.443; in test [19] it was 1; in test [20] it was 1.7. Further, the z-score in test [4] was -0.376 (inactive); in test [12] it was -0.144.
Consider `CCCC=C(CCC)[C@@H](NC(=O)c1ccc(C(F)(F)F)cc1)c1ccccc1`, for which the composite z-score was 0.658 in [1]; 0.559 in test [2]; 0.622 in test [3]; -0.433 in test [5]; 0.662 in test [6]; -0.405 in test [7]. The composite z-score in test [8] is 0.0071; in [9] it was -0.446; in test [10], 0.0953; in test [11] it was 1.17; in test [13] it was -0.0957; in [14], 0.815. Moreover, the composite z-score was 0.793 in test [15]; 0.0094 in test [16]; 0.213 in test [17]; 0.644 in test [18]; 0.432 in [19]; 0.25 in test [20]. For the same compound, the z-score was -3.52 (inactive) in test [4] and -1.43 in test [12].
For the compound `Cc1ccc(S[C@]2(C(=O)NC(C)C)CC(=O)N(C3Cc4ccccc4C3)[C@@H]2c2ccc(CO)cc2)cc1`, the composite z-score in [1] was 1.24; in test [2], -0.786; in test [3], 0.556; in test [5], -0.258; in [6], -0.106; in test [7] it was -0.544. Moreover, the composite z-score in test [8] is -0.0429; in test [9], -1.2; in test [10] it was -0.215; in test [11], 0.951; in [13], -0.873; in test [14] it was -0.329. The composite z-score is -0.603 in [15]; -0.098 in [16]; -0.421 in test [17]; -0.315 in test [18]; 1.52 in [19]; 1.12 in test [20]. Moreover, the results for the z-score in [4] and in [12] were -1.15 (inactive) and -2.01, respectively.
For `O=C1c2ccccc2[C@@]2(Cc3ccccc3N(CC(F)(F)F)C2=O)[C@H](c2ccc(CO)cc2)N1C1CCCCC1`, the composite z-score was 0.208 in test [1]; 0.117 in [2]; 0.0803 in test [3]; 0.982 in test [5]; 0.88 in test [6]; 0.229 in [7]. Moreover, the composite z-score is 0.95 in [8]; 1.02 in test [9]; 0.801 in [10]; 0.796 in test [11]; 0.542 in test [13]; -0.575 in [14]. Also, the composite z-score is 0.017 in test [15]; -0.0192 in test [16]; -0.0977 in [17]; -0.369 in test [18]; 0.415 in test [19]; -0.223 in [20]. Also, the values for the z-score in [4] and in test [12] were -0.189 (inactive) and -0.387, respectively.
